# The list is not random: actives were taken first. Their share in the collection is about 5.2%.
# Vif imaging – inhibitors of HIV Vif. HEK293T cells, Vif self-association by quenched fluorescence, imaging, 24 h. inhibition, % at 7.49 µM. hit rate 0.35% among 340,000; in the data active = inhibition above about 50%, passing the limit was not always enough
# SMARCA2 act – SMARCA2 function activation, primary screen; AID 652017; MG213 cells, MMTV-luciferase reporter, dexamethasone, overnight; activation, % at 9.1 µM; hit rate 1% among 370,000; in the data active = activation above about 7.8%;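 note: 0% = vehicle wells and 100% = reference activator wells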
# GRIN3A LBD mod – modulates the human NR3A ligand-binding domain | NR3A LBD differential scanning fluorimetry, Tm shift; 0% = protein alone, 100% = glycine-bound protein | Tm shift relative to glycine control, % at 25 µM | hit rate 2.5% among 340,000 | AID 1259313;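 active = melting temperature shift of at least 10% of the positive control shift, at one fixed dose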
# NadD block – blocks S. aureus nicotinate mononucleotide adenylyltransferase. purified NadD enzyme, colorimetric absorbance read-out. inhibition, % at 20 µM. hit rate 0.78% among 360,000; in the data active = inhibition above about 26%
# SKN-1 block – blocks SKN-1 activity in C. elegans; C. elegans VP596 Pgst-4::GFP/RFP ratio, acrylamide-induced, 24 h; inhibition, % at 21.8 µM; hit rate 0.49% among 360,000; AID 624304;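 active = interference check ratio from 0.5 to 1.5 plus GFP to RFP signal ratio inhibition reaching or exceeding a fixed threshold, cut at about 30% in these data, passing the limit was not always enough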
# esBAF inh – blocks esBAF chromatin remodeling in mouse ES cells; Bmi1-luciferase knock-in reporter, 24 h; 100% = twice the neutral-well signal; reporter increase, % at 12.5 µM; hit rate 2% among 350,000; in the data active = activation above about 40%;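 note: 0% = median of the plate's neutral control wells and 100% = double that signal; a rise in the Bmi1 reporter signal indicates esBAF inhibition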
# * = called active by the depositor; ? = inconclusive; nt = not tested or not shown.
SMILES,Vif imaging,SMARCA2 act,GRIN3A LBD mod,NadD block,SKN-1 block,esBAF inh
CC(=O)Nc1cccc(-c2csc(Nc3ccc(Cl)cn3)n2)c1,-6,3,14*,-8,-5,nt
O=C(Nc1cccc(Br)c1)c1cc2ccccc2o1,-4,0,32*,-3,20,nt
O=C(C[C@@H]1CC[C@@H]2[C@H](COC[C@@H](O)CN2Cc2ccc(F)cc2)O1)NCc1ccccc1Cl,nt,nt,nt,nt,nt,-6
CC1Cc2ccccc2N1C(=O)C1CCN(S(=O)(=O)Cc2ccccc2)CC1 (stereo not given),0,-1,-1,-11,32*,0
Cc1cc(Cl)c2ccc3ccccc3c2n1,5,-3,1,0,7,nt
CC(=O)Nc1ccc(-c2ccnc3c2CC(C(=O)NCc2ccccc2)O3)cc1 (stereo not given),66*,5,nt,0,-9,2
Clc1ccc(-c2cn3cc(Br)ccc3n2)cc1Cl,1,2,-26,6,57*,nt
C[C@H]1CCCCO[C@H](CN(C)CC2CCCCC2)[C@@H](C)CN([C@@H](C)CO)C(=O)c2cc(NC(=O)NC3CCCCC3)ccc2O1,nt,nt,nt,nt,nt,-1
Cc1noc(C)c1S(=O)(=O)N(C)C[C@@H]1Oc2ccc(NC(=O)Nc3ccccc3)cc2CC(=O)N([C@H](C)CO)C[C@H]1C,nt,nt,nt,nt,nt,-2
Fc1ccc2nc(Nc3nc4c(F)cccc4s3)sc2c1,1,2,23*,8,0,nt
CCOc1ccc(CCNC(=O)CSc2cc(=O)n(C)c3cc(Cl)ccc23)cc1OCC,-18,-1,-1,1,-5,2
Clc1cccc(CNc2ccn3nc(-c4cccc(Cl)c4)cc3n2)c1,-1,7,nt,12,30,58*
CCOc1cc(/C=C/c2ccc3cccc([N+](=O)[O-])c3n2)cc(Cl)c1O,-2,-3,6,27,-1,0
CC(C)NC(=O)N1[C@H](CO)[C@@H](c2ccccc2)[C@H]1CN(C)C(=O)c1ccncc1,nt,nt,nt,nt,nt,4
COc1ccc(CC(=O)Nc2ccc(-c3noc(COc4ccccc4C)n3)cc2)cc1,-13,0,-7,6,-23,-8
C[C@H]1CN([C@@H](C)CO)S(=O)(=O)c2ccc(-c3cccnc3)cc2O[C@H]1CN(C)CC1CCOCC1,nt,nt,nt,nt,nt,-1
COCC(=O)N(C)C[C@H]1Oc2cc(-c3ccncc3)ccc2S(=O)(=O)N([C@@H](C)CO)C[C@@H]1C,nt,nt,nt,nt,nt,-1
CCc1ccc(NC(=O)c2cc(CC(C)C)on2)cc1,23,4,-1,-2,-10,71*
Clc1nc2ccccc2cc1/C=N/Nc1nc2ccccc2[nH]1,14,5,-14,10,18,nt
Cc1ccc(-c2nc(N/N=C/c3cccc([N+](=O)[O-])c3)c3ccccc3n2)cc1,6,2,163*,-1,15,24
CNC(=O)C[C@H]1CC[C@@H]2[C@H](COc3ccc(NC(=O)c4cscn4)cc3C(=O)N2C)O1,nt,nt,nt,nt,nt,-2
O=C1/C(=C/Nc2ccc3c(c2)OCO3)CCc2ccccc21,nt,2,-4,-7,9,nt
COc1ccc(NC(=O)C2=Cc3ccccc3OC2)cc1,-4,1,-5,-4,6,-24
Cc1ccc(-c2cc(C(=O)NCc3ccccn3)c3ccccc3n2)cc1C,?,5,-5,1,24,48*
COCC#Cc1ccc2c(c1)O[C@H](CN(C)C(=O)CC1CC1)[C@H](C)CN([C@@H](C)CO)S2(=O)=O,nt,nt,nt,nt,nt,-8
SMILES,Vif imaging,SMARCA2 act,GRIN3A LBD mod,NadD block,SKN-1 block,esBAF inh
COc1ccc(-c2csc(Nc3cccc(C)n3)n2)cc1C,-8,3,4,3,3,45*
O=C(Nc1cccc(Cl)c1)Nc1ccc(Br)cc1F,-12,-2,21*,-4,22,nt
O=[N+]([O-])c1cc2c(cc1C=Nc1ccccc1)OCO2,-5,nt,-4,11,-1,0
O=C(Nc1ccccc1)N1CC=C(c2ccc(F)cc2)CC1,-1,8,21*,-4,-1,61*
c1ccc(OCc2noc(CN3CCC(C4CCCCC4)C3)n2)cc1 (stereo not given),nt,-4,0,-4,-1,nt
Cc1nc(NC(N)=S)sc1C(=O)Nc1ccccc1,13,-2,-7,6,15,36
O=C(Nc1ccccc1)OCCc1ccccn1,2,7,-2,-2,3,80*
Cc1ccc(C)c(Nc2nc(-c3cccnc3)cs2)c1,-4,1,20*,0,3,18
CCOC(=O)c1cc(-c2ccccc2)sc1NC(=O)C(C)(C)C,-9,-1,2,1,-7,0
CC(=O)c1ccc(OCc2cc(C(=O)N(C)C(C)c3ccon3)no2)cc1 (stereo not given),-5,-3,1,-10,12,3
CCOc1ccc(NC(=O)c2ccc3snnc3c2)cc1,-9,3,-4,6,20,54*
COc1ccc(NC(=O)Cn2ccc3c(OC)cccc3c2=O)cc1,-5,-3,0,-5,0,nt
O=C(c1ccccc1)c1cnc(Nc2ccc(Cl)c(Cl)c2)s1,-1,-2,29*,6,0,-1
Cc1ccc(/C=N/NC(=O)NC2CCCCC2)o1,-1,-2,-2,1,2,nt
COc1cc(/C=C2/SC(=NCc3ccccc3)N(Cc3ccccc3)C2=O)ccc1O,-2,-1,13*,9,0,-7
NNC(=O)c1[nH]c2ccc(Br)cc2c1-c1ccccc1,-2,0,-17,9,13,nt
C[C@@H]1CCCCO[C@@H](CN(C)S(=O)(=O)c2cn(C)cn2)[C@H](C)CN([C@@H](C)CO)C(=O)c2cc(NC(=O)C3CCCCC3)ccc2O1,nt,nt,nt,nt,nt,-12
O=C(O)c1ccc(Cl)c(S(=O)(=O)Nc2ccccc2C(=O)Nc2ccc(Cl)cc2)c1,-2,-1,29*,4,12,5
Cc1cc(Cl)ccc1OCCCC(=O)N1CCCCC1,nt,5,-3,-5,-23,60*
COc1ccc(-c2csc(Nc3ccc(Oc4ccccc4)cc3)n2)cc1,7,-6,nt,1,12,2
Cc1cc(NC(=O)c2ccc(OCC3CCCO3)cc2)ccc1Br (stereo not given),nt,0,nt,-10,-10,71*
C[C@@H]1CN([C@@H](C)CO)C(=O)c2cc(C#C[C@@H](C)O)cnc2O[C@H]1CN(C)C(=O)c1ccc(F)cc1,nt,nt,nt,nt,nt,2
COc1ccc(S(=O)(=O)Nc2ccc3c(c2)OC[C@H](C)NC[C@@H](C)[C@@H](OC)CN(C)C3=O)cc1,nt,nt,nt,nt,nt,1
C[C@@H]1CN([C@H](C)CO)C(=O)c2cccc(NS(=O)(=O)c3cn(C)cn3)c2O[C@@H]1CN(C)Cc1ccc(Cl)c(Cl)c1,nt,nt,nt,nt,nt,-1
O=C(/C=C/Nc1ccccc1)c1ccccc1,-17,5,nt,0,36*,5

# High-throughput results from PubChem.
